Molecules are shown by their SMILES. Unmarked numbers belong to inactive results. Results filed as inconclusive are left out. Calls of active or inactive are those of the source. Unless noted, the call rests on the fitted dose curve; in most records, active means well fitted curve in the direction sought with a large enough effect in the repeat runs; inconclusive means weak or mixed curves; inactive means no such curve, though single readings can be large; an effect the other way counts as inactive or inconclusive.

A short description of experiment [1]: qHTS assay to identify small molecule antagonists of the estrogen related receptor (ERR) signaling pathway - cell viability counter screen (AID 1224818). Further: series mostly up to about 46 µM. A digest of the protocol:
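Cytotoxicity check run alongside the ERR antagonist screen: cells exposed to test compounds 17.5 h at 37 C, viability taken as CellTiter-Fluor fluorescence intensity.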

Experiment [2] in a line: qHTS assay to identify small molecule agonists of the estrogen related receptor (ERR) signaling pathway (AID 1224820). The procedure, abridged:
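An ERR cell line provided by NTP was seeded at 2,000 cells per well and allowed to settle for 6 h before compounds in DMSO were added. After 18 h at 37 C, luciferase activity was measured by One-Glo luminescence.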

Experiment [3] deals with estrogen-related receptor alpha (ERRalpha) with PGC-1alpha coactivator, human. Put plainly: qHTS assay to identify small molecule antagonists of the estrogen related receptor signaling pathway with the pleiotropic PPARgamma coactivator (PGC) (AID 1224821; calls by dose curve;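 further: series mostly up to about 46 µM; lower luminescence signal means antagonism of PGC/ERR signalling; nearly all actives have a fitted effect of over 50% in size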). The procedure, abridged:
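A PGC/ERR cell line supplied by NTP is seeded, allowed 6 h at 37 C, and treated with test compounds in DMSO for 18 h. Signal is then measured as luciferase luminescence using One-Glo.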

Experiment [4] in a line: qHTS assay to identify small molecule antagonists of the estrogen related receptor signaling pathway with the pleiotropic PPARgamma coactivator (PGC) cell viability counter screen (AID 1224822;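 further: series mostly up to about 46 µM; viability read after 17.5 h compound exposure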). A digest of the protocol: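 Viable cell signal (CellTiter-Fluor, 30 min, 37 C/5% CO2) was measured in PGC/ERR cells after a 17.5 h compound incubation.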
The nature of experiment [5]: qHTS assay to identify small molecule agonists of the estrogen related receptor signaling pathway with the pleiotropic PPARgamma coactivator (PGC) (AID 1224823). The procedure, abridged: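 Compounds dissolved in DMSO are added by pin tool to PGC/ERR cells that have settled for 6 h, and incubation continues 18 h at 37 C. Reporter output is measured as One-Glo luminescence.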

Experiment [6] in a line: qHTS assay for small molecules that induce genotoxicity in human embryonic kidney cells expressing luciferase-tagged ATAD5 (AID 651632). Further: nearly all actives have a fitted effect of over 15% in size. A digest of the protocol:
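Test compounds were delivered by pin tool onto HEK293T reporter cells (2,000/well) expressing ATAD5 fused to luciferase. After 16 hr at 37C, 5% CO2, Amplite was added for 30 min at room temperature and luminescence was measured.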

Experiment [7] is described as follows: qHTS assay for small molecules that induce genotoxicity in human embryonic kidney cells expressing luciferase-tagged ATAD5 - cell viability (AID 651634; calls by dose curve; further: nearly all actives have a fitted effect of over 25% in size). The procedure, abridged:
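Quantitative high-throughput format. HEK293T cells expressing ATAD5 fused to luciferase were plated at 2,000 cells/well and treated 15.5 hr with compound versus DMSO. Viability was determined by fluorescent live-cell protease substrate, 30 min at 37C.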

Experiment [8] can be described thus: qHTS assay for small molecule disruptors of the mitochondrial membrane potential - cell viability (AID 720634; calls by dose curve;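 further: human HepG2 liver cancer cells; series mostly up to about 83 µM; nearly all actives have a fitted effect of over 20% in size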). A digest of the protocol: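 Same-well counter-screen: following the MMP dye addition, CellTiter-Glo was added to 1 hr compound-treated HepG2 cells and luminescence read after 30 min at room temperature.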
The nature of experiment [9]: qHTS assay to test for compound auto fluorescence at 590 nm (red) in HepG2 cells (AID 720674). A digest of the protocol: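 We screened compounds on adherent HepG2 cells, incubating them for an hour at 37 C in 5% CO2 before reading emission at 590 nm under 540 nm excitation; values reflect equivalence to Rose Bengal sodium fluorescence.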
Experiment [10] is described as follows: qHTS assay to test for compound auto fluorescence at 535 nm (green) in HepG2 cells (AID 720675).
Experiment [11] in a line: qHTS assay to test for compound auto fluorescence at 460 nm (blue) in HEK293 cells (AID 720678). A digest of the protocol: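 Blue read-out at excitation 405 nm and emission 460 nm follows overnight compound exposure of HEK293 cells at 37C in 5% CO2. Activity is given as auto fluorescence equivalency to triamterene.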
Experiment [12] in a line: qHTS assay to test for compound auto fluorescence at 590 nm (red) in HEK293 cells (AID 720679). The procedure, abridged:
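Red channel, Ex/Em 540/590nm; signal expressed as equivalency to Rose Bengal sodium. HEK293, 2,000 cells/well, 10% dialyzed FBS; 23 nL compound pinned after 4-5 hr attachment; overnight 37C/5% CO2 before reading.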

A short description of experiment [13]: qHTS assay to test for compound auto fluorescence at 535 nm (green) in HEK293 cells (AID 720680).
Experiment [14] is described as follows: qHTS assay to test for compound auto fluorescence at 460 nm (blue) in HEK293 cell free culture (AID 720681). The procedure, abridged: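 Blue fluorescence (Ex 405/Em 460 nm, triamterene-equivalent) was read immediately after pin transfer of compound or DMSO into medium (DMEM, 10% FBS) without cells.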
Experiment [15] in a line: qHTS assay to test for compound auto fluorescence at 535 nm (green) in HEK293 cell free culture (AID 720682). The procedure, abridged: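 Compounds were pin-transferred into cell-free DMEM with 10% FBS, and green fluorescence was read at excitation 485 nm and emission 535 nm. Intensities were expressed as fluorescein-equivalent values.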
Experiment [16] in a line: qHTS assay to test for compound auto fluorescence at 590 nm (red) in HepG2 cell free culture (AID 720684). A digest of the protocol:
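Cell-free; medium MEM + 10% FBS; compound or DMSO added by pintool; read Ex 540/Em 590 nm; Rose Bengal sodium as red reference fluorophore.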

Experiment [17] is described as follows: qHTS assay to test for compound auto fluorescence at 460 nm (blue) in HepG2 cell free culture (AID 720685). The procedure, abridged:
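Cell-free plates of MEM plus 10% FBS received 23 nL compound or DMSO vehicle; blue-channel (405/460 nm) intensity scored against triamterene as reference fluorophore.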

The nature of experiment [18]: qHTS assay to test for compound auto fluorescence at 535 nm (green) in HepG2 cell free culture (AID 720686).
Experiment [19] is described as follows: qHTS assay to test for compound auto fluorescence at 460 nm (blue) in HepG2 cells (AID 720687). A digest of the protocol:
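Blue-channel autofluorescence (Ex/Em 405/460 nm, triamterene-equivalent) was measured after 1 hr compound exposure at 37 C, 5% CO2. Cells were HepG2, plated overnight at 37 C in MEM plus 10% FBS.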

The target in experiment [20] is Glucocorticoid receptor (Homo sapiens) (UniProt P04150). Put plainly: qHTS assay to identify small molecule agonists of the glucocorticoid receptor (GR) signaling pathway (AID 720691; active means well fitted activation curve with a large enough effect in the signal ratio in the repeat runs, not every such curve was filed as active; the % refers to the signal ratio). The procedure, abridged:
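A HeLa cervical cancer line expressing GR and a glucocorticoid response element-driven beta-lactamase gene is treated with compounds for 18 h; LiveBLAzer B/G FRET substrate is then applied and fluorescence read.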

The target is the same in experiment [21]. The experiment is described as follows: qHTS assay to identify small molecule antagonists of the glucocorticoid receptor (GR) signaling pathway (AID 720692; active means well fitted inhibition curve with a large enough effect in the signal ratio in the repeat runs, not every such curve was filed as active; the % refers to the signal ratio). The procedure, abridged: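 GRE-bla HeLa line, dex-stimulated (5 nM final). Compound exposure 18 h, 37 C. Beta-lactamase FRET read after 2 h RT substrate.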
Experiment [22] can be described thus: qHTS assay to identify small molecule antagonists of the glucocorticoid receptor (GR) signaling pathway - cell viability counter screen (AID 720693). Further: nearly all actives have a fitted effect of over 55% in size.
Experiment [23] in a line: qHTS assay for identifying genotoxic compounds that show differential cytotoxicity against isogenic chicken DT40 cell lines with known DNA damage response pathways - wild type cell line (AID 743012). Further: potency means the concentration at half of the fitted maximal effect; nearly all actives have a fitted effect of over 60% in size. The procedure, abridged: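 300 wt DT40 cells/well; cpd (DMSO) pintool-transferred after ~0.5 h at 37 C/5% CO2; 40 h incubation; CellTiter-Glo added, 30 min RT; luminescence read.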

Experiment [24] can be described thus: qHTS assay for identifying genotoxic compounds that show differential cytotoxicity against isogenic chicken DT40 cell lines with known DNA damage response pathways - Rev3 mutant cell line (AID 743014). Further: potency means the concentration at half of the fitted maximal effect; nearly all actives have a fitted effect of over 55% in size.
The nature of experiment [25]: qHTS assay for identifying genotoxic compounds that show differential cytotoxicity against isogenic chicken DT40 cell lines with known DNA damage response pathways - Rad54/Ku70 mutant cell line (AID 743015). Further: potency means the concentration at half of the fitted maximal effect; nearly all actives have a fitted effect of over 60% in size.
For experiment [26], the target named is Androgen receptor (Homo sapiens) (UniProt P10275). Put plainly: qHTS assay to identify small molecule antagonists of the androgen receptor (AR) signaling pathway (AID 743035; active means well fitted inhibition curve with a large enough effect in the signal ratio in the repeat runs, not every such curve was filed as active; the % refers to the signal ratio). The procedure, abridged:
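In this cell-based reporter screen, compounds were tested in concentration series against R1881-activated HEK293 cells expressing beta-lactamase under UAS control; after 16 h at 37C, FRET substrate was added and fluorescence read 2 h later.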

The target is the same in experiment [27]. Put plainly: qHTS assay to identify small molecule agonists of the androgen receptor (AR) signaling pathway using the MDA cell line (AID 743040; further: nearly all actives have a fitted effect of over 20% in size). The procedure, abridged: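 Luciferase agonist assay: 16 h compound exposure at 37C without CO2 in MDA-kb2 AR-luc cells, whose MMTV promoter responds to both AR and GR. Luminescence measured after 30 min room-temperature incubation with ONE-Glo.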

Experiment [28] can be described thus: qHTS assay to identify small molecule antagonists of the thyroid receptor (TR) signaling pathway - cell viability counter screen (AID 743064). Further: potency means the concentration at half of the fitted maximal effect; nearly all actives have a fitted effect of over 50% in size. A digest of the protocol:
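In-well cytotoxicity read by CellTiter-Fluor (30 min, 37 C) following 23.5 h exposure of GH3 cells bearing a TRE-luciferase sensor. Compounds were added alongside 1 nM (final) T3 to drive TR transactivation.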

Experiment [29] can be described thus: qHTS assay to identify small molecule antagonists of the thyroid receptor (TR) signaling pathway (AID 743065). Further: potency means the concentration at half of the fitted maximal effect; nearly all actives have a fitted effect of over 55% in size. The procedure, abridged: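 Antagonism measured as loss of luciferase signal in GH3 cells stably carrying a TRE-luciferase reporter, co-treated with compound and T3 (1 nM final) for 23.5 h at 37 C. Viability was read in the same well by CellTiter-Fluor.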

Experiment [30] is described as follows: qHTS assay to identify small molecule antagonists of the estrogen receptor alpha (ER-alpha) signaling pathway - cell viability counter screen (AID 743074; calls by dose curve;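 further: HEK293 cells carrying ER-alpha-UAS-bla reporter stimulated with 17beta-estradiol; nearly all actives have a fitted effect of over 45% in size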).
A short description of experiment [31]: qHTS assay to identify small molecule antagonists of the estrogen receptor alpha (ER-alpha) signaling pathway using the BG1 cell line - cell viability counter screen (AID 743081).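 Further: compound given together with 17beta-estradiol as the ER stimulus; series mostly up to about 70 µM; nearly all actives have a fitted effect of over 45% in size.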
Experiment [32] in a line: qHTS assay to identify aromatase inhibitors - cell viability counter screen (AID 743084).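 Further: cells stimulated with testosterone during compound exposure; nearly all actives have a fitted effect of over 55% in size.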
In experiment [33] the target is Aryl hydrocarbon receptor (Homo sapiens) (UniProt P35869). Put plainly: qHTS assay to identify small molecule that activate the aryl hydrocarbon receptor (AhR) signaling pathway (AID 743085). Further: potency means the concentration at half of the fitted maximal effect; nearly all actives have a fitted effect of over 15% in size. The procedure, abridged:
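Luminescence (ONE-Glo) from a dioxin-responsive-element luciferase reporter in HG2L7.5c1 HepG2 cells after 24 hr compound exposure at 37C; viability measured by CellTiter-Fluor fluorescence beforehand.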

Experiment [34] in a line: qHTS assay to identify small molecule that activate the aryl hydrocarbon receptor (AhR) signaling pathway - cell viability counter screen (AID 743086). Further: series mostly up to about 70 µM; nearly all actives have a fitted effect of over 45% in size. A digest of the protocol: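 Cytotoxicity counter screen: CellTiter-Fluor signal (30 min, 37 C) in 4000 HepG2 cells/well carrying the DRE-luciferase reporter, following 24 h compound exposure at 37 C.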
For experiment [35], the target named is Peroxisome proliferator-activated receptor gamma (Homo sapiens) (UniProt P37231). Put plainly: qHTS assay to identify small molecule agonists of the peroxisome proliferator-activated receptor gamma (PPARg) signaling pathway (AID 743094; active means well fitted activation curve with a large enough effect in the signal ratio in the repeat runs, not every such curve was filed as active; the % refers to the signal ratio). A digest of the protocol:
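Cell-based bla reporter, HEK293H background, PPARg-driven UAS. Pre-incubation 5 h, 37C, 5% CO2. Compound 17 h, 37C. Substrate 1 h RT; fluorescence.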

The target of experiment [36] is Nuclear receptor subfamily 1 group I member 2 (Homo sapiens) (UniProt O75469). The experiment is described as follows: CYP3A4 induction through human pregnane X receptor (PXR) by small molecules, qHTS assay (AID 1346984). Further: potency means the concentration at half of the fitted maximal effect; nearly all actives have a fitted effect of over 40% in size. A digest of the protocol:
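Human PXR activation is tracked via CYP3A4 promoter-luciferase in DPX-2 (HepG2) cells. Compounds treat cells for 24hr at 37C, and luminescence is read after One-Glo.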

Experiment [37] has the same target. The experiment is described as follows: Human pregnane X receptor (PXR) activation by small molecules, qHTS assay (AID 1346985). Further: nearly all actives have a fitted effect of over 40% in size. A digest of the protocol:
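DPX-2 cells (HepG2 co-transfected with a PXR response element and a CYP3A4-promoter luciferase construct) were seeded at 2,000 per well, rested 5 hr at 37C, then exposed to DMSO-dissolved compounds for 24 hr. Activation was read as luciferase luminescence.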

Sequence of Androgen receptor (Homo sapiens) (P10275 whole entry, looked up): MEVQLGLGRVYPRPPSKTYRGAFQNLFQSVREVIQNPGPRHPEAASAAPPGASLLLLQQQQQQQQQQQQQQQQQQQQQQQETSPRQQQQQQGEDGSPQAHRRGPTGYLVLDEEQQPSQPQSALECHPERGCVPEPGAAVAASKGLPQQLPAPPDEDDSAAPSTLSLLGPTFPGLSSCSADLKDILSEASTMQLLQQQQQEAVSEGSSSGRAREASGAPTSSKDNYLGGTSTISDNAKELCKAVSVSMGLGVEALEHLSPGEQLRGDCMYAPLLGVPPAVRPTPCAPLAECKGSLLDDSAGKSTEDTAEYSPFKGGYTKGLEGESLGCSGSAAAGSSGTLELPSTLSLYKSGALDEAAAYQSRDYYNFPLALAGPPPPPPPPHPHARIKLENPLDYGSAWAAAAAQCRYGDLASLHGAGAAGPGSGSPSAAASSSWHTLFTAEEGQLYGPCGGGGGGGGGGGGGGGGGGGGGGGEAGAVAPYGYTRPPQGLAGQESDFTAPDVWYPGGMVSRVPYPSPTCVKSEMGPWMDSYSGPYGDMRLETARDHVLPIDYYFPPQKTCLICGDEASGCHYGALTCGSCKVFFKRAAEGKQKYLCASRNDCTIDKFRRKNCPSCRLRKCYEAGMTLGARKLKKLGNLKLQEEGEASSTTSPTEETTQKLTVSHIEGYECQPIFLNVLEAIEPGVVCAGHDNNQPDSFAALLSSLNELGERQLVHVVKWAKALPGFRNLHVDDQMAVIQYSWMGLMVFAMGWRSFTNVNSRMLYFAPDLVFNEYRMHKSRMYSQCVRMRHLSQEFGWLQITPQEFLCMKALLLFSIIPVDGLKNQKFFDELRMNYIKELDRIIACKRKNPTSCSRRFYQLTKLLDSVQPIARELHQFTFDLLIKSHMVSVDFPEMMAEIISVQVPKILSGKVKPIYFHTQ
Sequence of Glucocorticoid receptor (Homo sapiens) (P04150 whole entry, looked up): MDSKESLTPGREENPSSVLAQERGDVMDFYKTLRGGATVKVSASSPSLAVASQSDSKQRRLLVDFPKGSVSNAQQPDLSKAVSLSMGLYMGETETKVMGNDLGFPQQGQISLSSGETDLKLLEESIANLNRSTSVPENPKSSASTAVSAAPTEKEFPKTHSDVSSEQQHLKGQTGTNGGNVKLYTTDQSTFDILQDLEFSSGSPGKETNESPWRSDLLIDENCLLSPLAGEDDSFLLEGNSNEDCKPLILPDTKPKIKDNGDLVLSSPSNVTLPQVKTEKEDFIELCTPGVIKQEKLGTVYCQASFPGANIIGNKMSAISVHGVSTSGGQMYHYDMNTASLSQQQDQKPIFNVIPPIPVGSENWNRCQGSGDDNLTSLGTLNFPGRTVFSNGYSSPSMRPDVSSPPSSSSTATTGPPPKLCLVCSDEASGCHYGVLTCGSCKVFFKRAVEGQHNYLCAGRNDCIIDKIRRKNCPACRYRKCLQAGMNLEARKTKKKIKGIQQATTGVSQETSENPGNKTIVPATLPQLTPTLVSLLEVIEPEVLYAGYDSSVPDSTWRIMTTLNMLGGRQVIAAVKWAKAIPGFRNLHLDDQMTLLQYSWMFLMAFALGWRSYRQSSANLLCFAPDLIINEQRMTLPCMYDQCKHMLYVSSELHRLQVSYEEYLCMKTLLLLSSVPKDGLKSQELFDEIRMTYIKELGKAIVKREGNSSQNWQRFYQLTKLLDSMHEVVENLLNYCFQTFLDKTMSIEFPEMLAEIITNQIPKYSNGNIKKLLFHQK
Sequence of Peroxisome proliferator-activated receptor gamma (Homo sapiens) (P37231 whole entry, looked up): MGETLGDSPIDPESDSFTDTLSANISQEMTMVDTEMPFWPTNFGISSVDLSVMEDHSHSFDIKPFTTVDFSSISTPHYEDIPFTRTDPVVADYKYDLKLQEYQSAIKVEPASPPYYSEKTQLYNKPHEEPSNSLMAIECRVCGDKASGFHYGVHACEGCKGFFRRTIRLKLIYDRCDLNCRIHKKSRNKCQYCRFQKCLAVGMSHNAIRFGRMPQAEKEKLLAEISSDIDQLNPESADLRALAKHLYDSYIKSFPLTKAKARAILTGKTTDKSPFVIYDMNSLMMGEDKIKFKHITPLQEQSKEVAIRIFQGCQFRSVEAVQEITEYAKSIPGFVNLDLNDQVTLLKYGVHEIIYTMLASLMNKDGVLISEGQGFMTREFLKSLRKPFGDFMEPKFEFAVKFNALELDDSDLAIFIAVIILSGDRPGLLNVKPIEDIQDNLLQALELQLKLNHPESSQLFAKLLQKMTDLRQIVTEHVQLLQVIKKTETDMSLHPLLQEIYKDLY
Sequence of Aryl hydrocarbon receptor (Homo sapiens) (P35869 whole entry, looked up): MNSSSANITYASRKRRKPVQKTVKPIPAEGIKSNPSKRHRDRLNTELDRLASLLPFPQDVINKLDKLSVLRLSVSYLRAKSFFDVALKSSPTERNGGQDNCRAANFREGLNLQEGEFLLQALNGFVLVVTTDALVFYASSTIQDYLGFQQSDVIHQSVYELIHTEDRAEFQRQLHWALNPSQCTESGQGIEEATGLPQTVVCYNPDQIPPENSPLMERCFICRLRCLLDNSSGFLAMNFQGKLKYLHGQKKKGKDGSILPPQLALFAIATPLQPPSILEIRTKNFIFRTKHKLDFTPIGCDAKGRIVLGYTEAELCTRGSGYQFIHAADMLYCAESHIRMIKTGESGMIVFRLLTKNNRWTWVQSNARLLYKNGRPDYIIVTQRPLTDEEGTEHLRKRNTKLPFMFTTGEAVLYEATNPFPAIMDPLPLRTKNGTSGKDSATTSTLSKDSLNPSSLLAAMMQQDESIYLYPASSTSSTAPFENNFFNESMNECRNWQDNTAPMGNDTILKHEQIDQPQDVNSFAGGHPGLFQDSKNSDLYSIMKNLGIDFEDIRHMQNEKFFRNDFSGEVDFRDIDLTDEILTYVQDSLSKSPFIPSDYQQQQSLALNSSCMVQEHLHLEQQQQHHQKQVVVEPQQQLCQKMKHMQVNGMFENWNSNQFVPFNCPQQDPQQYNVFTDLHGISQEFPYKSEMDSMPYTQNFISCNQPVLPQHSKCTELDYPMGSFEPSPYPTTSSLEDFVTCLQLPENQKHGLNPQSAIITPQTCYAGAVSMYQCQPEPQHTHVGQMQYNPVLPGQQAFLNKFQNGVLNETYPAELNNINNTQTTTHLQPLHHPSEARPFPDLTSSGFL

In the case of `Oc1ccc2c3c1O[C@H]1c4oc5ccccc5c4C[C@@]4(O)C(C2)N(CC2CC2)CCC314` (some centres undefined), the Potency entry in experiment [1], in experiment [2], in experiment [3], in [4] and in [5] was “inactive” in each case.
Take `NC(CCP(=O)(O)O)C(=O)O` (centres undefined): the Potency entry in [1], in experiment [2], in experiment [3], in experiment [4] and in experiment [5] was “inactive” throughout.
Turning to `NC(N)=Nc1ccc2[nH]c3c(c2c1)C[C@@]1(O)[C@H]2Cc4ccc(O)c5c4[C@@]1(CCN2CC1CC1)[C@H]3O5`, the Potency entry in experiment [1], in experiment [2], in [3] and in experiment [5] was “inactive” throughout.
For the compound `CN[C@@H]1C[C@@H](c2ccc(Cl)c(Cl)c2)c2ccccc21`, the Potency entry in [6], in [7], in experiment [8], in experiment [10], in experiment [11] and in [13] was “inactive” each time. Moreover, the Potency entry in experiment [14], in experiment [15], in experiment [17], in [18], in [19] and in [20] was “inactive” throughout. Moreover, the Potency result in [21], in [22], in experiment [26], in [27], in [30] and in [31] was “inactive” each time. The Potency result in [32], in [34], in [35], in experiment [1], in experiment [2] and in [3] was “inactive” each time. For the same compound, the Potency entry in [37] was “inactive”. The compound was classed as inactive in experiment [9], in experiment [12] and in experiment [16]. For the same compound, the Potency is 5.96 µM (active) in experiment [23]; 11.9 µM (active) in [24]; 11.9 µM (active) in [25]; 11.9 µM (active) in [28]; 11.9 µM (active) in experiment [29]; 29.8 µM (active) in experiment [33]. Besides, the Potency in experiment [36] was 28.2 µM (active).

Values taken from PubChem BioAssay (Tox21).
